Measurements taken from PubChem BioAssay (EPA / NIEHS).
Results filed as inconclusive are left out. Activity calls are given as the source filed them. How the source made its calls, unless noted: active means hit-call score of the fitted dose curve at least 0.9, where 1 is the maximum; inactive means score below 0.9.

Legend:
[1] = CCTE_Harrill_HTTr_Viability_MCF7: CCTE's 6-hour Cell Viability Assessment for the High-Throughput Transcriptomics (HTTr) Platform, in MCF-7 cells cultured in DMEM + 10% fetal bovine serum, Harrill Lab (AID 2284010)
Procedure, shortened: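 Membrane integrity was scored by high-content imaging of propidium iodide dye exclusion after a 6 h exposure across an eight-point dilution series. Data were fitted bidirectionally relative to DMSO as negative control and baseline.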

[2] = CCTE_Harrill_HTTr_Apoptosis_MCF7: CCTE's 6-hour Apoptosis Assessment for the High-Throughput Transcriptomics (HTTr) Platform, in MCF-7 cells cultured in DMEM + 10% fetal bovine serum, Harrill Lab (AID 2284011)
Procedure, shortened: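 Apoptosis in MCF-7 cells grown in DMEM with 10% fetal bovine serum was scored after a six hour exposure by high content imaging of caspase-3/7 activation (CellEvent Caspase 3/7 Green), with DMSO serving as negative control and baseline.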

[3] = CCTE_Harrill_HTTr_CellCount_MCF7: CCTE's Cell Proliferation Assessment for the High-Throughput Transcriptomics (HTTr) Platform, Harrill Lab (AID 2284012; active means hit-call score of the fitted dose curve at least 0.9, where 1 is the maximum;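 further: cells exposed to compound for six hours; intended direction is loss of nuclei count meaning fewer cells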)
Procedure, shortened: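 MCF-7 cells were exposed for 6 h to an eight-point dilution series; Hoechst-labeled nuclei were counted by high content imaging. Curves were fitted bidirectionally against DMSO as negative control and baseline, with signal loss indicating reduced cell count.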

| Compound | outcome [1] | outcome [2] | outcome [3] |
| --- | --- | --- | --- |
| O=S(=O)(c1ccc(O)cc1)c1ccc(O)cc1 | inactive | inactive |  |
| CCNc1nc(Cl)nc(NC(C)(C)C)n1 | inactive | inactive |  |
| CCOP(=S)(OCC)SCSCC | inactive | inactive | inactive |
| OCC1CO1 (configuration not stated) | inactive | inactive |  |
| c1ccc(OP(Oc2ccccc2)Oc2ccccc2)cc1 | inactive | inactive |  |
| Nc1ccc(Sc2ccc(N)cc2)cc1 | inactive | inactive |  |
| Clc1ccc(Oc2ccccc2)cc1 | inactive | inactive |  |
| CCOP(=S)(OCC)SCSc1ccc(Cl)cc1 | inactive | inactive |  |
| Nc1ccc(Cl)cc1 | inactive | inactive |  |
| c1nc[nH]n1 | inactive | inactive |  |
| O=[N+]([O-])c1ccc(Cl)c(Cl)c1 | inactive | inactive | inactive |
| FC(F)(F)c1ccc(Cl)cc1 | inactive | inactive |  |
| CCOP(=S)(S)OCC | inactive | inactive | inactive |
| O=[N+]([O-])c1ccccc1 | inactive | inactive | inactive |
| O=P(Oc1ccccc1)(Oc1ccccc1)Oc1ccccc1 | inactive | inactive |  |
| Cc1ccc(O)cc1C | inactive | inactive | inactive |
| CN(C)C(=O)Cl | inactive | inactive |  |
| ClC(Cl)=C(c1ccc(Cl)cc1)c1ccccc1Cl | inactive | inactive |  |
| ClC(Cl)c1ccccc1 | inactive | inactive |  |
| Cc1ccc([N+](=O)[O-])cc1C | inactive | inactive |  |
| Cc1ccc2c(c1N)C(=O)c1ccccc1C2=O | inactive | inactive |  |
| O=NN1CCCC1 | inactive | inactive | inactive |
| CO/N=C(/C(=O)OC)c1ccccc1COc1ccccc1C | inactive | inactive |  |
